# Where a name gives a salt, the structure may show the parent alone.
# What was measured:
# Assay in all cases: Euclidean distance of Cell Painting phenotypic profile (signed KS, 77 features) to DMSO centroid (dimensionless distance); 5 or 10 uM (library dependent); higher = stronger phenotypic change vs DMSO (phenoactivity)
# Conditions in all cases: 48 h
# 786-O = system: 786-O
# In short: (§1)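 Five cancer lines, together with a healthy fibroblast line, received library compounds for 48 h at a library-dependent 10 or 5 uM and 0.1% DMSO final. Harmony then derived 77 features from confocal 20X images (9 fields/well) of the stained cells, scoring each as a signed Kolmogorov-Smirnov statistic against same-plate vehicle wells. After plate-position correction, correlation weighting and replicate averaging at the top dose, phenoactivity was taken as each profile's Euclidean distance to the median vehicle profile.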
# A549 = system: A549
# In short: as §1
# DU145 = system: DU145
# In short: as §1
# FB = system: FB
# In short: as §1
# HEPG2 = system: HEPG2
# In short: as §1
# OVCAR4 = system: OVCAR4
# In short: as §1
SMILES,Euclidean distance (786-O),Euclidean distance (A549),Euclidean distance (DU145),Euclidean distance (FB),Euclidean distance (HEPG2),Euclidean distance (OVCAR4)
COc1cc(OC)c(NC(=O)Nc2cc(C)on2)cc1Cl,0.922,0.813,1.16,0.91,0.834,1.52
CC(=O)O[C@H]1C[C@@]2(C)[C@@H](C[C@@H](O)[C@H]3[C@@]4(C)CC[C@@H](O)[C@@H](C)[C@@H]4CC[C@@]32C)/C1=C(\CCC=C(C)C)C(=O)O [Fusidate Sodium],1.27,0.59,1.88,1.32,0.533,1.2
C[C@]12CC[C@@H]3c4ccc(OC(=O)c5ccccc5)cc4CC[C@H]3[C@@H]1CC[C@@H]2O [Estradiol Benzoate],0.619,0.854,0.933,1.35,0.557,1.01
CCOc1ccccc1OCCN[C@H](C)Cc1ccc(OC)c(S(N)(=O)=O)c1 [Tamsulosin],1.91,1.28,1.73,1.01,1.38,1.6
C[C@@H]1C[C@H]2[C@@H]3C[C@H](F)C4=CC(=O)C=C[C@]4(C)[C@@]3(F)[C@@H](O)C[C@]2(C)[C@@]1(OC(=O)c1ccco1)C(=O)SCF [fluticasone furoate],2.17,2.7,2.56,2.29,1.53,1.72
Cc1ccc(NC(=O)c2ccc(CN3CCN(C)CC3)cc2)cc1Nc1nccc(-c2cccnc2)n1 [Imatinib (STI571)],1.85,1.68,1.9,2.04,1.78,1.48
CNCC(=O)O [Sarcosine],1.77,0.92,1.05,1.13,0.831,1.75
NC[C@H]1CC[C@H](C(=O)O)CC1 [Tranexamic Acid],1.31,0.903,0.735,0.672,1.31,1.09
CCOc1ccc(Cc2cc([C@@H]3O[C@H](CO)[C@@H](O)[C@H](O)[C@H]3O)ccc2Cl)cc1 [Dapagliflozin propanediol monohydrate],1.02,0.644,1.02,0.967,0.649,0.832
CC(=O)S[C@@H]1CC2=CC(=O)CC[C@]2(C)[C@H]2CC[C@@]3(C)[C@@H](CC[C@@]34CCC(=O)O4)[C@H]12 [Spironolactone],0.955,0.839,1.3,1.04,0.705,0.776
CCCCS(=O)(=O)N[C@@H](Cc1ccc(OCCCCC2CCNCC2)cc1)C(=O)O [Tirofiban Hydrochloride],1,1.07,1.77,1.22,0.871,1.39
C/C(=C\C(=O)OCCCCCCCCC(=O)O)C[C@@H]1OC[C@H](C[C@@H]2O[C@H]2[C@@H](C)[C@H](C)O)[C@@H](O)[C@H]1O [Mupirocin],1.8,0.693,0.636,0.92,0.693,1.35
COc1ccc(CCC(=O)Nc2nc3ccc(Cl)cc3s2)cc1OC,1.29,1.76,1.19,0.998,1.39,1.52
NC(=O)c1cn(Cc2c(F)cccc2F)nn1 [Rufinamide],1.34,1.42,0.931,1.23,0.473,1.4
CCc1nc(C(N)=O)c(Nc2ccc(N3CCC(N4CCN(C)CC4)CC3)c(OC)c2)nc1NC1CCOCC1 [Gilteritinib (ASP2215)],2.93,3.06,3.49,3.66,3.86,2.89
CC(C)NNC(=O)c1ccncc1 [Iproniazid],1.02,0.606,0.811,1.08,0.379,1.18
Cc1cccc(Oc2cnc(=O)[nH]c2)c1,1.47,1.3,1.39,1.47,0.543,0.931
C[C@@H](O)[C@H]1C(=O)N2C(C(=O)O)=C(S[C@@H]3CN[C@H](C(=O)N(C)C)C3)[C@H](C)[C@H]12 [Meropenem Trihydrate],1.26,1.2,0.738,0.87,1.01,0.913
CCOC(=O)Nc1cc(-c2ccc(C)c(NS(C)(=O)=O)c2)nn2c(C)nnc12 [Bromosporine],3.34,2.36,2.42,4.35,1.13,2.35
O=c1cc(N2CCOCC2)oc2c(-c3cccc4c3sc3ccccc34)cccc12,3.24,2.66,2.15,3.31,2.73,1.93
Cc1cccc(C)c1OCC(=O)N[C@@H](Cc1ccccc1)[C@@H](O)C[C@H](Cc1ccccc1)NC(=O)[C@H](C(C)C)N1CCCNC1=O [Lopinavir],2.06,1.69,1.44,1.1,0.896,1.92
CCS(=O)(=O)Nc1ccc2c(c1)/C(=C(/Nc1ccc(CN3CCCCC3)cc1)c1ccccc1)C(=O)N2 [Hesperadin],3.36,3.8,2.47,3.41,2.69,3.25
O=c1[nH]c(=O)n([C@H]2C[C@H](O)[C@@H](CO)O2)cc1I [Idoxuridine],2.71,1.26,2.3,1.41,1.5,1.42
C=CC(=O)N1CCC(Oc2cc3c(Nc4ccc(Cl)c(Cl)c4F)ncnc3cc2OC)CC1 [Poziotinib (HM781-36B)],1.98,3.02,2.11,2.99,3.43,2.12

SMILES,Euclidean distance (786-O),Euclidean distance (A549),Euclidean distance (DU145),Euclidean distance (FB),Euclidean distance (HEPG2),Euclidean distance (OVCAR4)
O=C(c1cc(Cc2n[nH]c(=O)c3ccccc23)ccc1F)N1CCN(C(=O)C2CC2)CC1,1.56,1.23,0.958,1.7,1.21,1.11
CNc1ncc(-c2ccc3c(=O)c(C(=O)O)cn(C4CC4)c3c2C)cc1C [Ozenoxacin],1.31,0.846,0.593,1.13,1.01,0.85
CN(C)CCCN1c2ccccc2Sc2ccc(C(F)(F)F)cc21 [Triflupromazine hydrochloride],1.77,1.63,1.6,2.36,1.76,1.47
CN(C)CCN(Cc1ccc(Cl)cc1)c1ccccn1 [Chloropyramine hydrochloride],0.88,1.23,1.39,1.03,0.594,1.1
COc1ccc(-c2nc3cc(C4=NNC(=O)CC4C)ccc3[nH]2)cc1 (stereo not drawn) [Pimobendan],1.43,1.4,1.01,1.27,1.2,1.02
CC(c1cc2ccccc2s1)N(O)C(N)=O (stereo not drawn) [Zileuton],1.8,0.949,0.621,1.2,1.12,1.11
C/C=C1/[C@H](O[C@@H]2O[C@H](CO)[C@@H](O)[C@H](O)[C@H]2O)OC=C(C(=O)OC)[C@H]1CC(=O)OCCc1ccc(O)c(O)c1 [Oleuropein],0.802,0.844,0.63,0.971,0.64,1.46
CO/N=C(\C(=O)N[C@@H]1C(=O)N2C(C(=O)O)=C(COC(C)=O)CS[C@H]12)c1csc(N)n1 [Cefotaxime sodium],1.09,0.485,0.877,0.644,0.409,0.706
Nc1ncn([C@@H]2O[C@H](CO)[C@@H](O)[C@H]2O)c(=O)n1 [Azacitidine],1.87,1.89,1.92,2.79,1.69,1.33
N[C@@H](CCC(=O)O)C(=O)O [(S)-Glutamic acid],1.39,0.982,1.47,0.799,0.834,1.57
CC1(C)[C@@H](O)CC[C@]2(C)[C@H]3C(=O)C=C4[C@@H]5C[C@@](C)(C(=O)O)CC[C@]5(C)CC[C@@]4(C)[C@]3(C)CC[C@@H]12 [Enoxolone],1.06,0.933,0.631,0.901,0.41,1.32
COc1cc(C(=O)NC2CCCNC2)cc(OC)c1OC (stereo not drawn) [Troxipide],1.15,1.12,1.81,0.842,1.83,1.43
Cc1cccc(Nc2ccccc2C(=O)O)c1C [Mefenamic Acid],0.733,0.521,0.8,1.14,0.673,0.64
Cn1cc(-c2ccc3nnc(C(F)(F)c4ccc5ncccc5c4)n3n2)cn1,0.466,2.03,0.962,1.2,0.706,1.08
CCn1nc(C(=O)O)c(=O)c2cc3c(cc21)OCO3 [Cinoxacin],1.03,1.18,0.942,1.56,0.617,1
COc1ccc(CN2C3CC2CN(c2ccc(-c4cc(OCC(C)(C)O)cn5ncc(C#N)c45)cn2)C3)cn1 [Selpercatinib (LOXO-292. ARRY-192)],0.919,2.72,0.961,1.56,0.545,1.15
C[n+]1ccccc1/C=N/O [Pralidoxime chloride],1.41,0.85,1.53,1.2,0.755,1.08
CS(=O)(=O)Nc1cc2occ(NC=O)c(=O)c2cc1Oc1ccccc1 [Iguratimod],0.942,0.587,2.23,1.05,0.878,0.85
OC(c1ccccc1)(c1ccccc1)C12CC[N+](CCOCc3ccccc3)(CC1)CC2 [Umeclidinium bromide],0.834,1.43,0.97,1.27,0.7,1.64
CCN(CC)CCNC(=O)c1c(C)[nH]c(/C=C2\C(=O)Nc3ccc(F)cc32)c1C [Sunitinib],3.58,3.66,2.98,4.34,3.3,2.86
COc1cc(-c2ncn(/C=C\C(=O)OC(C)C)n2)cc(C(F)(F)F)c1,3.51,3.05,3.45,3.74,2.56,4.53
CCCOc1ccc2[nH]c(NC(=O)OC)nc2c1 [Oxibendazole],2.66,2.7,3.08,2.55,1.73,2.58
COc1cc(/C=C/C(=O)CC(=O)/C=C/c2ccc(O)c(OC)c2)ccc1O [Curcumin],1.77,2.12,1.22,3.06,2.02,1.2
CSc1ccc(C(=O)/C=C/c2cc(C)c(OC(C)(C)C(=O)O)c(C)c2)cc1 [Elafibranor],1.24,1.28,0.801,1.43,0.747,0.978

# Source: the supplement of paper PMC10127200
